# Test results taken from ChEMBL document CHEMBL4513216, “Probing the Open Global Health Chemical Diversity Library for Multistage-Active Starting Points for Next-Generation Antimalarials” (ACS Infect Dis, 2020).
# Out of some 69,000 compounds screened, about 8,600 (12%) showed an effect of 50% or more. The full list was thinned out, with strong results kept by preference.
# Test system: Plasmodium berghei
# Experiment: Screen against P. berghei liver stage (PbLuc), transformed with Luciferase, at 10uM
# Format: functional, HepG2
# Conditions: tested at 10 uM
row,SMILES,INHIBITION [%]
1,Cc1ccc(C(=O)O)c(N2Cc3cnc(C(C)(C)C)nc3C2)n1,-7.27
2,CCS(=O)(=O)N1C[C@@H]2CN(Cc3cccs3)CCO[C@@H]2C1,90.7
3,O=C(N[C@@H]1CCC[C@@H](N2CCOCC2)[C@@H]1O)c1cnn2cccnc12,-32.2
4,CC(C)[C@H]1CN(C(=O)CO)C[C@@H]1N(C)C,14
5,O=C(c1ccnnc1)N1CCC2(CC1)CCN(C(=O)c1cccnc1)C2,16.8
6,COCC1c2c(cnn2CC2CCOCC2)CCN1Cc1ccoc1 (stereo unspecified),14.4
7,CN(Cc1cnn(C)c1)C(=O)NCCc1ccc2c(c1)OCCO2,-2.862
8,O=C(NCCn1ccc(-c2ccncc2)n1)c1ccc2c(c1)OCO2,64.5
9,CCCn1cc(-c2cc(-c3cc(CC)n[nH]3)c(C#N)c(N)n2)c(C)n1,64.5
10,CC(C)NC(=O)c1cc(-c2ccc(S(C)(=O)=O)cc2)nc2c1cnn2C,24.2
11,CNCc1ccc(OCc2ccc3c(c2)OCCO3)cc1,-0.621
12,Cc1nc2c(cc1C(=O)O)CCN(CC1CC1)CC2,74.9
13,O=C(Cn1cc(-c2ccccc2)ncc1=O)Nc1nccs1,-13.6
14,COCc1noc(Cc2c(C)nn(C)c2C)n1,28.5
15,Cn1ccnc1CN(Cc1ccccn1)Cc1ccccc1Cl,79.6
16,COCCN1CCO[C@@H]2CN(C(=O)NCc3cccnc3)CC[C@@H]2C1,29.8
17,COC(=O)C(NC(=O)C1CCC1)c1cc(F)ccc1F (stereo unspecified),-19.9
18,Cc1nc(CN2CCN(S(=O)(=O)N3CCOCC3)CC2)oc1C,31.2
19,CCOc1ccc2oc(-c3cn(C)nc3C)c(O)c(=O)c2c1,25.9
20,Cn1cc(C(=O)Nc2ccnc(Oc3ccccc3)c2)ccc1=O,16.8
21,Cc1ccc(C(=O)N2CC[C@H]3[C@@H]2CCC(=O)N3c2cccnc2)o1,23.1
22,O=C(C1CCC2(CCN(CC3CC3)CC2)O1)N1CCCC1 (stereo unspecified),1.34
23,CSc1ccc(CNC2CCCc3c2cnn3C)cc1 (stereo unspecified),-46.8
24,Cc1nsc(N2CCCN(C(=O)CCc3ccsc3)CC2)n1,15.7
25,Cc1nnc(CCNC(=O)Nc2ccc(S(C)(=O)=O)cc2)[nH]1,-30
26,CC(=O)N1CCC(c2n[nH]c3nccnc23)CC1,8.53

row,SMILES,INHIBITION [%]
1,Cc1ccc(N2CCO[C@H]3CN(Cc4cccnc4)C[C@H]32)nn1,-12
2,O=C(Cc1cccc(F)c1)NCCNc1ncccn1,37.4
3,CCSc1cc(C(=O)NCC(C)(C)N(C)C)ccn1,15.7
4,CN(CC(=O)NS(=O)(=O)c1ccc(F)cc1)Cc1ccccc1,50
5,O=C(Nc1ccccc1)N1CCN(Cc2noc(C3CC3)n2)CC1,17.4
6,CCS(=O)(=O)N1CCC(c2nc(C)c(C)c(N3CCCC3)n2)CC1,22.35
7,Cc1cc(C(=O)Nc2nc3c(s2)CN(S(=O)(=O)C2CC2)CC3)c(C)o1,-59.6
8,Cc1ccnc(C2CN(Cc3cnn(-c4ccccc4C(=O)O)c3)C2)n1,14.5375
9,CC(C)CN1Cc2c(C(=O)NC3CC3)ncn2-c2ccccc2S1(=O)=O,50.9
10,CC(C)CN1C(=O)CO[C@@H]2CN(C(=O)N(C)C)C[C@H]21,29
11,CSc1ccccc1NC(=O)C1CSc2ncc(C)c(=O)n2C1 (stereo unspecified),60
12,CCOc1ccccc1CC(=O)N1C[C@H](C2CC2)[C@@H](N)C1,2.66
13,O=C1N(Cc2ccc(F)c(F)c2)CCCC12CCN(C1CCSCC1)C2 (stereo unspecified),80.8
14,COCCn1cc(NC(=O)N(CCC(N)=O)Cc2ccccc2)cn1,-1.25
15,N#Cc1ccc(NCc2cc3n(n2)CCCN(C(=O)C2CCC2)C3)nc1,14.6
16,COc1cc(CNCC2CNc3ccnn3C2)ccn1 (stereo unspecified),23.7
17,Cc1cn2nc(N3CCN(Cc4c(C)noc4C)CC3)sc2n1,58.5
18,CS(=O)(=O)CCCSc1n[nH]c(-c2ccc3c(c2)CCC3)n1,-18.8
19,Cc1ccc2nnc(C(=O)NCC3CCCC3)nc2c1,-4.01
20,CCn1cc(NC(=O)NC(CO)Cc2c[nH]c3ccccc23)cn1 (stereo unspecified),32.3
21,c1ccc(-c2cnc3n2CCNC32CCNCC2)cc1,-30.1
22,c1nnc(Nc2cncc(C3CCCN3)n2)s1 (stereo unspecified),13.285
23,O=C1CC[C@H]2[C@H](CCN2C(=O)C2CCOC2)N1Cc1ccncc1 (stereo partly specified),54.7
24,Cc1nc(C2CCN2c2ncccn2)cc(N(C)C)n1 (stereo unspecified),10.9
25,Cc1csc(CN2CCC[C@]3(C[C@@H](Oc4ccccn4)CO3)C2)n1,64.4
26,COC(=O)c1cccc(C(=O)N2CCN(c3ccccc3F)CC2)n1,30

row,SMILES,INHIBITION [%]
1,O=C(Nc1cc(F)ccc1OCC1CCCO1)N1CCSCC1 (stereo unspecified),41.2
2,Cn1cc(CN2CCC[C@]3(C[C@@H](Oc4ccccn4)CO3)C2)cn1,15.6
3,NC(=O)N1CCC2(CC1)CN(Cc1cccnc1)C(=O)CO2,2.4
4,Cc1nc2c(c(NCc3ccccc3)n1)CCN(C(=O)NC(C)C)CC2,66.1
5,O=C(NC1(c2nccs2)CCCC1)c1cc(C2CC2)on1,36.5
6,Cc1nn(C)c2c(=O)n(Cc3ccc(Cl)cc3)nnc12,48.25
7,CSCC1CCCN(c2ncnc3oc(C)nc23)C1 (stereo unspecified),-0.532
8,CC(C)(C)C(=O)N1CCC(c2cnc(-c3cn[nH]c3)cn2)CC1,3.62
9,CC(C)c1ncncc1C(=O)N1CCN(Cc2cscn2)CC1,49.3
10,COCc1ccc(CNCc2c(C)nn(C)c2N(C)C)cc1,33.7
11,CC1(C)CC(N2CCN(C3CCCC3)C(CCO)C2)CC(C)(C)C1 (stereo unspecified),-2.98
12,c1cnc(-c2cnc(N3CCSCC3)nc2C2CC2)cn1,64.3
13,N[C@H]1CCCN(C(=O)c2cnc(COc3ccccc3)nc2O)C1,-58
14,CCOCCS(=O)(=O)c1nnc(NCCOC)s1,12.2
15,CCc1noc(C(C)Sc2nnc(C3CC3)n2CC(N)=O)n1 (stereo unspecified),29
16,CC(Cc1cn(CCc2nc(N)cc(O)n2)nn1)c1ccccc1 (stereo unspecified),24.9
17,CCN(CC1CN(CCc2ccccn2)CCO1)c1cccnn1 (stereo unspecified),-14.2
18,CCC[C@@H]1CN(Cc2ccc(C(F)(F)F)nc2)C[C@H]1C(=O)O,37.2
19,O=C(CCc1cn[nH]c1)N1C[C@@H](CN2CCCCCC2)[C@@H](CO)C1,36.6
20,COCC1CC2(CCN(C(=O)c3cncc(C)c3)CC2)CO1 (stereo unspecified),-26.1
21,Cc1ccc(O)c(CNC2CCCN(Cc3noc(C4CC4)n3)C2)n1 (stereo unspecified),15.3
22,CN(CC(F)(F)F)C(=O)COc1nc(Cc2ccc(F)cc2)no1,40.6
23,CC(C)c1n[nH]c(C2CN(C(=O)CCc3cscn3)CCO2)n1 (stereo unspecified),-15.52
24,CC(C)NC(=O)NCc1cc(-c2cccc(Cl)c2)nn1C,13
25,CCn1cc(CNC(=O)C2CCCC2)cn1,38.3
26,O=C(CCCn1ccnc1)NC1CCCN(c2ccccc2Cl)C1 (stereo unspecified),88

row,SMILES,INHIBITION [%]
1,CSCC(=O)N[C@H]1CN(CC2CCOCC2)C[C@@H]1c1ccccc1,-69.6
2,CCC1=N[C@@]2(CC[C@@H]3CN(Cc4ccccc4F)C[C@@H]32)C(=O)N1,10.5
3,CNC(=O)[C@@]12CCO[C@@H]1CCN(S(=O)(=O)c1ccccc1F)C2,52
4,CCN(Cc1noc(C2CCC2)n1)C(=O)c1cn2ccsc2n1,30
5,COc1cccc(N2CC3(CCN(c4cc(OC)ncn4)C3)CC2=O)c1 (stereo unspecified),34.6
6,COC(=O)CC(c1cccs1)c1oc(C)cc(=O)c1O (stereo unspecified),27.5
7,COc1ccc(C(=O)NS(=O)(=O)c2cncc(Br)c2)c(OC)c1,29.4
8,COc1cccc2c1N(CC(=O)Nc1ccc(Br)cn1)CCC2,66.7
9,Cc1cnc(C)c(N2CCN(CCCc3[nH]nc(C)c3C)CC2)n1,30.3
10,CC1CCN(C(=O)CSCc2nc(C3CC3)no2)CC1,-42.2
11,C/N=C1/c2cc3cc(OC)ccc3n2CCN1C,15.06
12,CCCN(Cc1ccccc1O)S(=O)(=O)N(C)CC,-58
13,CCc1nccn1CC(=O)Nc1cccc(C(=O)N(C)C)c1,0.0996
14,O=C1NCCCN1Cc1nc(-c2ccc(N3CCCCC3)cc2)no1,26.4
15,c1cncc(CN2CCC3(CC2)CC(c2cccnc2)CO3)c1 (stereo unspecified),-35
16,Cc1cc(C(=O)NCCN2CCCCC2)nn1C(C)(C)C,-22.3
17,COC(=O)c1cccn1C1CCN(CC(=O)NC2CCCCC2)CC1,43.7
18,CC(C)(CO)CCCNC(=O)NC1(C)Cc2ccccc2C1,47.2
19,Cc1cc(C(F)(F)F)cc(N2C[C@@H](CN3CCOCC3)[C@@H](CO)C2)n1,53.2
20,COc1cc(OC)cc(-c2noc(CC(N)c3ccccc3)n2)c1 (stereo unspecified),36.3
21,Cc1n[nH]c(=O)c(C(=O)N2CCN(CCc3cccs3)CC2)c1C,-36.1
22,CC(C)N(CC(=O)Nc1cccc(C(=O)N(C)C)c1)C1CC1,-0.614
23,Cc1cnn(CC2CCCN2C(=O)c2cccnc2-n2cncn2)c1 (stereo unspecified),31.9
